# According to article PMC12820563, “FoxP3 forms a head-to-head dimer in vivo and stabilizes its multimerization on adjacent microsatellites”:
# Over roughly 16,000 sequences, “rpm ratio (pull-down/input)” has its median near 0.5; the highest 2% begin near 5.5. What follows is part of a selection rich in the highest values, with near analogues and random picks from the rest.
# Target: T1, MBP-FoxP3dN (Mus musculus, UniProt Q99JB6 188-423)
# T1 sequence: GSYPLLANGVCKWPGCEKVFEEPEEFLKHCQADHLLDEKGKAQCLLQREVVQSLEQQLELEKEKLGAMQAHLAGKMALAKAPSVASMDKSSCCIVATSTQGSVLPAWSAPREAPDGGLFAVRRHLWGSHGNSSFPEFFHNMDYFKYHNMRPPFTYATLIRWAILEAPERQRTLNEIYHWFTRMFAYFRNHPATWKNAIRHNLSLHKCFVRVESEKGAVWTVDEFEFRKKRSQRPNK
# Test: PD-seq (MBP pull-down with sequencing); 20 mM Tris-HCl pH 7.5, 100 mM NaCl, 1.5 mM MgCl2, 0.4 uM protein, 0.1 uM dsDNA library, 30 min, room temperature, amylose pull-down; high values mean tight binding
# Settings: protein: recombinant; tags: His6-MBP; chain copies: 2; dsDNA, one strand shown
# Outline: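 E. coli-expressed mouse FoxP3 or FoxP1 fragment, N-terminus removed and tagged with His6-MBP, was used at 0.4 µM against 0.1 µM of a Klenow-filled degenerate double-stranded DNA library. After 30 min at room temperature in Tris pH 7.5 buffer with NaCl and MgCl2, complexes were pulled down on amylose resin and washed three times. Binding is pull-down over input reads-per-million enrichment from pooled replicates of the proteinase K-released, PCR-barcoded, Illumina-sequenced DNA.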
row,Sequence,binding signal
1,GATGATTGTTCTCCCAGCTGATGAATTGAAAACATCGAGTAAACAAATTTTCCTAATCTTTCTGTTCAAGCGCCATCTAC,1.27 RPM ratio (pull-down/input)
2,GATGATTGTTCTCCCAGCTGATGAATTGTGTTAGTCGAGTAAACAAATTTTCCTAATCTTTCTGTTCAAGCGCCATCTAC,5.98 RPM ratio (pull-down/input)
3,GATGATTGTTCTCCCAGCTGATGAATTGTTCGCCTCGAGTAAACAAATTTTCCTAATCTTTCTGTTCAAGCGCCATCTAC,0.653 RPM ratio (pull-down/input)
4,GATGATTGTTCTCCCAGCTGATGAATTATGTCTGTCGAGTAAACAAATTTTCCTAATCTTTCTGTTCAAGCGCCATCTAC,1.14 RPM ratio (pull-down/input)
5,GATGATTGTTCTCCCAGCTGATGAATTTATTTTATCGAGTAAACAAATTTTCCTAATCTTTCTGTTCAAGCGCCATCTAC,3.67 RPM ratio (pull-down/input)
6,GATGATTGTTCTCCCAGCTGATGAATTGTTTTTATCGAGTAAACAAATTTTCCTAATCTTTCTGTTCAAGCGCCATCTAC,3.74 RPM ratio (pull-down/input)
7,GATGATTGTTCTCCCAGCTGATGAATTTGTATCTTCGAGTAAACAAATTTTCCTAATCTTTCTGTTCAAGCGCCATCTAC,5.56 RPM ratio (pull-down/input)
8,GATGATTGTTCTCCCAGCTGATGAATTCTGCCACTCGAGTAAACAAATTTTCCTAATCTTTCTGTTCAAGCGCCATCTAC,6.04 RPM ratio (pull-down/input)
9,GATGATTGTTCTCCCAGCTGATGAATTGTATGATTCGAGTAAACAAATTTTCCTAATCTTTCTGTTCAAGCGCCATCTAC,2.94 RPM ratio (pull-down/input)
10,GATGATTGTTCTCCCAGCTGATGAATTTGTAATGTCGAGTAAACAAATTTTCCTAATCTTTCTGTTCAAGCGCCATCTAC,3.87 RPM ratio (pull-down/input)
11,GATGATTGTTCTCCCAGCTGATGAATTTGTCATCTCGAGTAAACAAATTTTCCTAATCTTTCTGTTCAAGCGCCATCTAC,6.03 RPM ratio (pull-down/input)
12,GATGATTGTTCTCCCAGCTGATGAATTTTAGTTATCGAGTAAACAAATTTTCCTAATCTTTCTGTTCAAGCGCCATCTAC,1.33 RPM ratio (pull-down/input)
13,GATGATTGTTCTCCCAGCTGATGAATTCCGTGCCTCGAGTAAACAAATTTTCCTAATCTTTCTGTTCAAGCGCCATCTAC,0.796 RPM ratio (pull-down/input)
14,GATGATTGTTCTCCCAGCTGATGAATTATTATTGTCGAGTAAACAAATTTTCCTAATCTTTCTGTTCAAGCGCCATCTAC,2.61 RPM ratio (pull-down/input)
15,GATGATTGTTCTCCCAGCTGATGAATTATCGCATTCGAGTAAACAAATTTTCCTAATCTTTCTGTTCAAGCGCCATCTAC,6.64 RPM ratio (pull-down/input)
16,GATGATTGTTCTCCCAGCTGATGAATTGTGTGTGTCGAGTAAACAAATTTTCCTAATCTTTCTGTTCAAGCGCCATCTAC,5.21 RPM ratio (pull-down/input)
17,GATGATTGTTCTCCCAGCTGATGAATTGGTGCTTTCGAGTAAACAAATTTTCCTAATCTTTCTGTTCAAGCGCCATCTAC,1.06 RPM ratio (pull-down/input)
18,GATGATTGTTCTCCCAGCTGATGAATTGTTTATTTCGAGTAAACAAATTTTCCTAATCTTTCTGTTCAAGCGCCATCTAC,6.99 RPM ratio (pull-down/input)
19,GATGATTGTTCTCCCAGCTGATGAATTGCTTGTGTCGAGTAAACAAATTTTCCTAATCTTTCTGTTCAAGCGCCATCTAC,2.01 RPM ratio (pull-down/input)
20,GATGATTGTTCTCCCAGCTGATGAATTTCTTGTGTCGAGTAAACAAATTTTCCTAATCTTTCTGTTCAAGCGCCATCTAC,1.59 RPM ratio (pull-down/input)
21,GATGATTGTTCTCCCAGCTGATGAATTAGGACGCTCGAGTAAACAAATTTTCCTAATCTTTCTGTTCAAGCGCCATCTAC,0.484 RPM ratio (pull-down/input)

row,Sequence,binding signal
1,GATGATTGTTCTCCCAGCTGATGAATTTGGTGCTTCGAGTAAACAAATTTTCCTAATCTTTCTGTTCAAGCGCCATCTAC,1.59 RPM ratio (pull-down/input)
2,GATGATTGTTCTCCCAGCTGATGAATTTCGCATGTCGAGTAAACAAATTTTCCTAATCTTTCTGTTCAAGCGCCATCTAC,5.75 RPM ratio (pull-down/input)
3,GATGATTGTTCTCCCAGCTGATGAATTGTGCAACTCGAGTAAACAAATTTTCCTAATCTTTCTGTTCAAGCGCCATCTAC,6.92 RPM ratio (pull-down/input)
4,GATGATTGTTCTCCCAGCTGATGAATTAGTTACATCGAGTAAACAAATTTTCCTAATCTTTCTGTTCAAGCGCCATCTAC,0.891 RPM ratio (pull-down/input)
5,GATGATTGTTCTCCCAGCTGATGAATTTTATACATCGAGTAAACAAATTTTCCTAATCTTTCTGTTCAAGCGCCATCTAC,0.598 RPM ratio (pull-down/input)
6,GATGATTGTTCTCCCAGCTGATGAATTATAGCCGTCGAGTAAACAAATTTTCCTAATCTTTCTGTTCAAGCGCCATCTAC,0.504 RPM ratio (pull-down/input)
7,GATGATTGTTCTCCCAGCTGATGAATTAAGTAGCTCGAGTAAACAAATTTTCCTAATCTTTCTGTTCAAGCGCCATCTAC,0.874 RPM ratio (pull-down/input)
8,GATGATTGTTCTCCCAGCTGATGAATTTCCGTGGTCGAGTAAACAAATTTTCCTAATCTTTCTGTTCAAGCGCCATCTAC,0.282 RPM ratio (pull-down/input)
9,GATGATTGTTCTCCCAGCTGATGAATTGGCATTTTCGAGTAAACAAATTTTCCTAATCTTTCTGTTCAAGCGCCATCTAC,3.38 RPM ratio (pull-down/input)
10,GATGATTGTTCTCCCAGCTGATGAATTACGCATGTCGAGTAAACAAATTTTCCTAATCTTTCTGTTCAAGCGCCATCTAC,6.15 RPM ratio (pull-down/input)
11,GATGATTGTTCTCCCAGCTGATGAATTATTAGCTTCGAGTAAACAAATTTTCCTAATCTTTCTGTTCAAGCGCCATCTAC,0.671 RPM ratio (pull-down/input)
12,GATGATTGTTCTCCCAGCTGATGAATTGGTTATTTCGAGTAAACAAATTTTCCTAATCTTTCTGTTCAAGCGCCATCTAC,3.1 RPM ratio (pull-down/input)
13,GATGATTGTTCTCCCAGCTGATGAATTTGCCGATTCGAGTAAACAAATTTTCCTAATCTTTCTGTTCAAGCGCCATCTAC,0.474 RPM ratio (pull-down/input)
14,GATGATTGTTCTCCCAGCTGATGAATTCTTTGCTTCGAGTAAACAAATTTTCCTAATCTTTCTGTTCAAGCGCCATCTAC,0.407 RPM ratio (pull-down/input)
15,GATGATTGTTCTCCCAGCTGATGAATTTTCAACTTCGAGTAAACAAATTTTCCTAATCTTTCTGTTCAAGCGCCATCTAC,0.307 RPM ratio (pull-down/input)
16,GATGATTGTTCTCCCAGCTGATGAATTCAATTTGTCGAGTAAACAAATTTTCCTAATCTTTCTGTTCAAGCGCCATCTAC,2.23 RPM ratio (pull-down/input)
17,GATGATTGTTCTCCCAGCTGATGAATTCTTGTGTTCGAGTAAACAAATTTTCCTAATCTTTCTGTTCAAGCGCCATCTAC,0.821 RPM ratio (pull-down/input)
18,GATGATTGTTCTCCCAGCTGATGAATTTGTAAAATCGAGTAAACAAATTTTCCTAATCTTTCTGTTCAAGCGCCATCTAC,0.357 RPM ratio (pull-down/input)
19,GATGATTGTTCTCCCAGCTGATGAATTGTATGTTTCGAGTAAACAAATTTTCCTAATCTTTCTGTTCAAGCGCCATCTAC,3.89 RPM ratio (pull-down/input)
20,GATGATTGTTCTCCCAGCTGATGAATTTTGCTTCTCGAGTAAACAAATTTTCCTAATCTTTCTGTTCAAGCGCCATCTAC,2.58 RPM ratio (pull-down/input)
21,GATGATTGTTCTCCCAGCTGATGAATTTTTATTTTCGAGTAAACAAATTTTCCTAATCTTTCTGTTCAAGCGCCATCTAC,0.838 RPM ratio (pull-down/input)

row,Sequence,binding signal
1,GATGATTGTTCTCCCAGCTGATGAATTCAGTTCGTCGAGTAAACAAATTTTCCTAATCTTTCTGTTCAAGCGCCATCTAC,0.758 RPM ratio (pull-down/input)
2,GATGATTGTTCTCCCAGCTGATGAATTCTTAAGTTCGAGTAAACAAATTTTCCTAATCTTTCTGTTCAAGCGCCATCTAC,0.237 RPM ratio (pull-down/input)
3,GATGATTGTTCTCCCAGCTGATGAATTATAAAGATCGAGTAAACAAATTTTCCTAATCTTTCTGTTCAAGCGCCATCTAC,0.233 RPM ratio (pull-down/input)
4,GATGATTGTTCTCCCAGCTGATGAATTCATGAAATCGAGTAAACAAATTTTCCTAATCTTTCTGTTCAAGCGCCATCTAC,0.289 RPM ratio (pull-down/input)
5,GATGATTGTTCTCCCAGCTGATGAATTTGCATCCTCGAGTAAACAAATTTTCCTAATCTTTCTGTTCAAGCGCCATCTAC,7.55 RPM ratio (pull-down/input)
6,GATGATTGTTCTCCCAGCTGATGAATTGGTTTGCTCGAGTAAACAAATTTTCCTAATCTTTCTGTTCAAGCGCCATCTAC,4.24 RPM ratio (pull-down/input)
7,GATGATTGTTCTCCCAGCTGATGAATTGCTATTTTCGAGTAAACAAATTTTCCTAATCTTTCTGTTCAAGCGCCATCTAC,1.47 RPM ratio (pull-down/input)
8,GATGATTGTTCTCCCAGCTGATGAATTGCTTATTTCGAGTAAACAAATTTTCCTAATCTTTCTGTTCAAGCGCCATCTAC,2.46 RPM ratio (pull-down/input)
9,GATGATTGTTCTCCCAGCTGATGAATTTCTGTCTTCGAGTAAACAAATTTTCCTAATCTTTCTGTTCAAGCGCCATCTAC,0.368 RPM ratio (pull-down/input)
10,GATGATTGTTCTCCCAGCTGATGAATTTATTCTGTCGAGTAAACAAATTTTCCTAATCTTTCTGTTCAAGCGCCATCTAC,0.533 RPM ratio (pull-down/input)
11,GATGATTGTTCTCCCAGCTGATGAATTACTTACATCGAGTAAACAAATTTTCCTAATCTTTCTGTTCAAGCGCCATCTAC,0.574 RPM ratio (pull-down/input)
12,GATGATTGTTCTCCCAGCTGATGAATTATGATTGTCGAGTAAACAAATTTTCCTAATCTTTCTGTTCAAGCGCCATCTAC,4.27 RPM ratio (pull-down/input)
13,GATGATTGTTCTCCCAGCTGATGAATTAAATCTCTCGAGTAAACAAATTTTCCTAATCTTTCTGTTCAAGCGCCATCTAC,0.29 RPM ratio (pull-down/input)
14,GATGATTGTTCTCCCAGCTGATGAATTTAAACGCTCGAGTAAACAAATTTTCCTAATCTTTCTGTTCAAGCGCCATCTAC,0.381 RPM ratio (pull-down/input)
15,GATGATTGTTCTCCCAGCTGATGAATTGTCGTAGTCGAGTAAACAAATTTTCCTAATCTTTCTGTTCAAGCGCCATCTAC,0.56 RPM ratio (pull-down/input)
16,GATGATTGTTCTCCCAGCTGATGAATTTATTGATTCGAGTAAACAAATTTTCCTAATCTTTCTGTTCAAGCGCCATCTAC,5.78 RPM ratio (pull-down/input)
17,GATGATTGTTCTCCCAGCTGATGAATTGTGTCCTTCGAGTAAACAAATTTTCCTAATCTTTCTGTTCAAGCGCCATCTAC,1.89 RPM ratio (pull-down/input)
18,GATGATTGTTCTCCCAGCTGATGAATTTCTGTTGTCGAGTAAACAAATTTTCCTAATCTTTCTGTTCAAGCGCCATCTAC,1.28 RPM ratio (pull-down/input)
19,GATGATTGTTCTCCCAGCTGATGAATTATGTTATTCGAGTAAACAAATTTTCCTAATCTTTCTGTTCAAGCGCCATCTAC,7.23 RPM ratio (pull-down/input)
20,GATGATTGTTCTCCCAGCTGATGAATTGCTTATATCGAGTAAACAAATTTTCCTAATCTTTCTGTTCAAGCGCCATCTAC,1.61 RPM ratio (pull-down/input)
21,GATGATTGTTCTCCCAGCTGATGAATTCGTAGCATCGAGTAAACAAATTTTCCTAATCTTTCTGTTCAAGCGCCATCTAC,1.31 RPM ratio (pull-down/input)
